Experimental data taken from publication PMC9911399, “Two distinct binding modes provide the RNA-binding protein RbFox with extraordinary sequence specificity”.
Residue numbers refer to the chain shown, from its start. Whole data set: some 16,000 sequences, median “ka relative to ugcaugu” near 0.096, cut for the highest 2% near 0.35. For the sample, the highest values were picked, then their nearest neighbours and some sequences at random.

T1: RBFOX1 RRM RbFoxmut (Fox-RRM*) (Homo sapiens, UniProt Q9NWB1 109-208, R118D;E147R;N151S;E152T)
T1 sequence: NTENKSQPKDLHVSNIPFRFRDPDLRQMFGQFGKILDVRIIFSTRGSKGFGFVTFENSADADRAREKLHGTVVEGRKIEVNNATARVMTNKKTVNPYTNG

B1: CAGCAUU (DNA:RNA)
RNA: GGGAGACCGGAAUUCAGAUUGUCCCAGCAUUUUAAAUCCCGUCGUAGCCACCA
DNA 1: CAATCTGAATTCCGGTCTCCC
DNA 2: TGGTGGCTACGACGGGATT
B2: UUAAACA (DNA:RNA)
RNA: B1 RNA with C25U, A26U, G27A, C28A, U30C, U31A
DNA 1: CAATCTGAATTCCGGTCTCCC
DNA 2: TGGTGGCTACGACGGGATT
B3: CCUGGCA (DNA:RNA)
RNA: B1 RNA with A26C, G27U, C28G, A29G, U30C, U31A
DNA 1: CAATCTGAATTCCGGTCTCCC
DNA 2: TGGTGGCTACGACGGGATT
B4: AUGCAUC (DNA:RNA)
RNA: B1 RNA with C25A, A26U, U31C
DNA 1: CAATCTGAATTCCGGTCTCCC
DNA 2: TGGTGGCTACGACGGGATT
B5: AUCCAUC (DNA:RNA)
RNA: B1 RNA with C25A, A26U, G27C, U31C
DNA 1: CAATCTGAATTCCGGTCTCCC
DNA 2: TGGTGGCTACGACGGGATT
B6: GUCCAUC (DNA:RNA)
RNA: B1 RNA with C25G, A26U, G27C, U31C
DNA 1: CAATCTGAATTCCGGTCTCCC
DNA 2: TGGTGGCTACGACGGGATT
B7: AUGCAGA (DNA:RNA)
RNA: B1 RNA with C25A, A26U, U30G, U31A
DNA 1: CAATCTGAATTCCGGTCTCCC
DNA 2: TGGTGGCTACGACGGGATT
B8: AUGCAUG (DNA:RNA)
RNA: B1 RNA with C25A, A26U, U31G
DNA 1: CAATCTGAATTCCGGTCTCCC
DNA 2: TGGTGGCTACGACGGGATT
B9: AUGCAUA (DNA:RNA)
RNA: B1 RNA with C25A, A26U, U31A
DNA 1: CAATCTGAATTCCGGTCTCCC
DNA 2: TGGTGGCTACGACGGGATT
B10: AACCGUG (DNA:RNA)
RNA: B1 RNA with C25A, G27C, A29G, U31G
DNA 1: CAATCTGAATTCCGGTCTCCC
DNA 2: TGGTGGCTACGACGGGATT
B11: GGCUGGA (DNA:RNA)
RNA: GGGAGACCGGAAUUCAGAUUGUCCGGCUGGAUUAAAUCCCGUCGUAGCCACCA
DNA 1: CAATCTGAATTCCGGTCTCCC
DNA 2: TGGTGGCTACGACGGGATT
B12: CUCCGAA (DNA:RNA)
RNA: B11 RNA with G25C, G26U, U28C, G30A
DNA 1: CAATCTGAATTCCGGTCTCCC
DNA 2: TGGTGGCTACGACGGGATT
B13: UGCUACC (DNA:RNA)
RNA: B11 RNA with G25U, G29A, G30C, A31C
DNA 1: CAATCTGAATTCCGGTCTCCC
DNA 2: TGGTGGCTACGACGGGATT
B14: AAAUGCG (DNA:RNA)
RNA: B11 RNA with G25A, G26A, C27A, G30C, A31G
DNA 1: CAATCTGAATTCCGGTCTCCC
DNA 2: TGGTGGCTACGACGGGATT
B15: UGACUUC (DNA:RNA)
RNA: B1 RNA with C25U, A26G, G27A, A29U, U31C
DNA 1: CAATCTGAATTCCGGTCTCCC
DNA 2: TGGTGGCTACGACGGGATT
B16: UCAUAAU (DNA:RNA)
RNA: B1 RNA with C25U, A26C, G27A, C28U, U30A
DNA 1: CAATCTGAATTCCGGTCTCCC
DNA 2: TGGTGGCTACGACGGGATT
B17: UUGCCCG (DNA:RNA)
RNA: B1 RNA with C25U, A26U, A29C, U30C, U31G
DNA 1: CAATCTGAATTCCGGTCTCCC
DNA 2: TGGTGGCTACGACGGGATT
B18: ACGUGCG (DNA:RNA)
RNA: B11 RNA with G25A, G26C, C27G, G30C, A31G
DNA 1: CAATCTGAATTCCGGTCTCCC
DNA 2: TGGTGGCTACGACGGGATT
B19: GUGCACC (DNA:RNA)
RNA: B1 RNA with C25G, A26U, U30C, U31C
DNA 1: CAATCTGAATTCCGGTCTCCC
DNA 2: TGGTGGCTACGACGGGATT
B20: UUGCACC (DNA:RNA)
RNA: B1 RNA with C25U, A26U, U30C, U31C
DNA 1: CAATCTGAATTCCGGTCTCCC
DNA 2: TGGTGGCTACGACGGGATT
B21: AUGCACC (DNA:RNA)
RNA: B1 RNA with C25A, A26U, U30C, U31C
DNA 1: CAATCTGAATTCCGGTCTCCC
DNA 2: TGGTGGCTACGACGGGATT
B22: AUCCACG (DNA:RNA)
RNA: B1 RNA with C25A, A26U, G27C, U30C, U31G
DNA 1: CAATCTGAATTCCGGTCTCCC
DNA 2: TGGTGGCTACGACGGGATT
B23: GUGCACG (DNA:RNA)
RNA: B1 RNA with C25G, A26U, U30C, U31G
DNA 1: CAATCTGAATTCCGGTCTCCC
DNA 2: TGGTGGCTACGACGGGATT
B24: AUGCACG (DNA:RNA)
RNA: B1 RNA with C25A, A26U, U30C, U31G
DNA 1: CAATCTGAATTCCGGTCTCCC
DNA 2: TGGTGGCTACGACGGGATT
B25: UUGCACG (DNA:RNA)
RNA: B1 RNA with C25U, A26U, U30C, U31G
DNA 1: CAATCTGAATTCCGGTCTCCC
DNA 2: TGGTGGCTACGACGGGATT
B26: GUGUCUU (DNA:RNA)
RNA: B1 RNA with C25G, A26U, C28U, A29C
DNA 1: CAATCTGAATTCCGGTCTCCC
DNA 2: TGGTGGCTACGACGGGATT
B27: UGAUGGG (DNA:RNA)
RNA: B11 RNA with G25U, C27A, A31G
DNA 1: CAATCTGAATTCCGGTCTCCC
DNA 2: TGGTGGCTACGACGGGATT
B28: GGUGGAC (DNA:RNA)
RNA: B11 RNA with C27U, U28G, G30A, A31C
DNA 1: CAATCTGAATTCCGGTCTCCC
DNA 2: TGGTGGCTACGACGGGATT
B29: CGCAACA (DNA:RNA)
RNA: B11 RNA with G25C, U28A, G29A, G30C
DNA 1: CAATCTGAATTCCGGTCTCCC
DNA 2: TGGTGGCTACGACGGGATT
B30: GCACAGC (DNA:RNA)
RNA: B1 RNA with C25G, A26C, G27A, U30G, U31C
DNA 1: CAATCTGAATTCCGGTCTCCC
DNA 2: TGGTGGCTACGACGGGATT
B31: GCGAUGU (DNA:RNA)
RNA: B1 RNA with C25G, A26C, C28A, A29U, U30G
DNA 1: CAATCTGAATTCCGGTCTCCC
DNA 2: TGGTGGCTACGACGGGATT

biological target: T1, RBFOX1 RRM RbFoxmut (Fox-RRM*); assay: EMSA; HiTS-Eq, 1 nM pool, 10 min; buffer printed only for the single-RNA assays: 10 mM Tris pH 7.5, 150 mM NaCl, 3.4 mM EDTA, 0.001% NP-40, 30 C; conditions: tags: His6 N-terminal (pET28a); label: 5' 32P
How it was run: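 Purified wild-type or mutant RbFox RRM at increasing concentrations was equilibrated with 1 nM of 5′-radiolabelled RNA carrying 7 randomized nucleotides for 10 min in 50 µL. Unbound RNA was separated by 8% native PAGE and sequenced. Relative association constants came from read-count changes of each RNA species compared with the control reaction, normalised to the cognate motif.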

First: B1
Second: B2
The binding signal of the first is higher: 0.107 KA relative to UGCAUGU for the first, 0.0699 KA relative to UGCAUGU for the second.

Compared with B3, B4 is higher in binding signal: 0.148 KA relative to UGCAUGU for the first, 0.446 KA relative to UGCAUGU for the second.

First: B5
Second: B6
The binding signal of the first is higher: 0.1 KA relative to UGCAUGU for the first, 0.0764 KA relative to UGCAUGU for the second.

First: B7
Second: B8
The binding signal of the first is lower: 0.125 KA relative to UGCAUGU for the first, 0.951 KA relative to UGCAUGU for the second.

First: B9
Second: B10
The binding signal of the first is higher: 0.161 KA relative to UGCAUGU for the first, 0.109 KA relative to UGCAUGU for the second.

Compared with B11, B12 is higher in binding signal: 0.0732 KA relative to UGCAUGU for the first, 0.104 KA relative to UGCAUGU for the second.

Compared with B13, B14 is lower in binding signal: 0.147 KA relative to UGCAUGU for the first, 0.104 KA relative to UGCAUGU for the second.

Compared with B15, B16 is higher in binding signal: 0.0822 KA relative to UGCAUGU for the first, 0.103 KA relative to UGCAUGU for the second.

First: B17
Second: B18
The binding signal of the first is lower: 0.178 KA relative to UGCAUGU for the first, 0.182 KA relative to UGCAUGU for the second.

First: B19
Second: B20
The binding signal of the first is lower: 0.167 KA relative to UGCAUGU for the first, 0.181 KA relative to UGCAUGU for the second.

First: B21
Second: B22
The binding signal of the first is lower: 0.132 KA relative to UGCAUGU for the first, 0.135 KA relative to UGCAUGU for the second.

First: B23
Second: B24
The binding signal of the first is higher: 0.66 KA relative to UGCAUGU for the first, 0.551 KA relative to UGCAUGU for the second.

First: B25
Second: B26
The binding signal of the first is higher: 0.612 KA relative to UGCAUGU for the first, 0.101 KA relative to UGCAUGU for the second.

Compared with B27, B28 is higher in binding signal: 0.0449 KA relative to UGCAUGU for the first, 0.0584 KA relative to UGCAUGU for the second.

First: B29
Second: B30
The binding signal of the first is higher: 0.102 KA relative to UGCAUGU for the first, 0.0832 KA relative to UGCAUGU for the second.

In the case of B31, the binding signal is reported as 0.151 KA relative to UGCAUGU.
